Assay outcomes from PubChem BioAssay.
The list is not random: actives were taken first. Their share in the collection is about 3.2%.
mTORC1 inh = mTORC1 pathway inhibition measured by phospho-rpS6. Tsc2-/- p53-/- MEF, phospho-rpS6 immunofluorescence/PI, 24 h. Potency, µM (series often up to 38.3 µM), inactives show top-dose activity change, negative = inhibition, actives largely listed as inhibitors. actives 0.78% (n = 44,000). AID 493208;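 also: plate controls were DMSO for no effect and rapamycin for full effect; nearly all actives have a fitted effect of over 50% in size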
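Read-out: phospho-S6 Alexa-488 intensity over PI intensity per well, scored as % active cells using thresholds from rapamycin (7.5 nM) and DMSO controls. Tsc2-/-, p53-/- MEFs exposed to compound for 24 h; PI cell count recorded as viability.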
S16 F2sN tox = cytotoxicity in S16 Pmp22-F2sN Schwann cells; Potency, µM (doses to about 57.5 µM), for the others: top-dose activity change, negative = cytotoxicity, usual class: cytotoxic; AID 1508642; S16 Pmp22-F2sN Schwann cells viability, CellTiter-Glo, 24 h; actives 0.48% (n = 43,000); also: nearly all actives have a fitted effect of over 65% in size
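CellTiter-Glo counter-screen, qHTS, 1536-well. Cells: S16(c9) Pmp22-F2sN, 500-1,000/well in DMEM + 10% FBS. Cpd 23 nL pin transfer, 24 h, 37C/5% CO2. Read: luminescence, CCD imager.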
p53null 32C kill = kills p53 null cells at the permissive temperature; Potency, µM (highest dose often 46.1 µM), without a hit: at the highest dose activity change, negative = cytotoxicity, actives largely listed as cytotoxic; actives 0.62% (n = 55,000); H1299-neo p53 null cells, ATP luminescence, 24 h, 32C; AID 903;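 also: 0% = DMSO only and -100% = full killing by 100 µM tamoxifen; nearly all actives have a fitted effect of over 55% in size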
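H1299-neo, 600 cells/well; overnight 37C; cpd up to 46 uM, 24 h at 32C; ATPlite luminescence after 20 min RT; normalized to DMSO (0%) and tamoxifen 100 uM (100% kill); Hill-fit AC50.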
p53null 39C tox = p53 null cell cytotoxicity, nonpermissive temperature | H1299 p53-null (neo) cells, 39C, ATPlite viability, 24 h | Potency, µM (titrated, usually from 46.1 µM), for the others: top-dose activity, negative = cell killing, actives largely listed as cytotoxic | actives 0.97% (n = 55,000) | AID 904;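 also: 0% = DMSO only and -100% = full killing by 100 µM tamoxifen; nearly all actives have a fitted effect of over 50% in size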
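Following overnight plating at 37C (600 cells/well), H1299-neo or H1299-p53A138V cells are dosed up to 46 uM. Incubation lasts 24 hr at 39C before ATP detection.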
PMP22 txn = modulators of PMP22 gene transcription in S16 Schwann cells; S16 Pmp22-F2sN Schwann cells (luciferase reporters placed in the Pmp22 gene), FLuc/NLuc coincidence luminescence, 24 h; Potency, µM (highest dose often 57.5 µM), for inactives: at the top dose activity change, negative = inhibition, most hits filed as inhibitors; actives 2% (n = 43,000); AID 1508649; active = clear falling dose curves in both reporters; inconclusive = both reporters move, but less clearly or upward; inactive = either reporter flat; the % is the NLuc reporter signal
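Reporter cells (S16 Pmp22-F2sN, 500–1,000 per well) exposed to compounds for 24 h, 37C, 5% CO2; lysis with FLuc read after 10 min, then Stop&Glo and NLuc read after 10 min.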
Numbers without * were called inactive; ? = inconclusive; . = not tested or not shown. Unless noted, calls follow the shape of the dose curve; as a rule, active = well fitted curve in the direction sought with a large enough effect; inconclusive = small, poorly fitted or top-dose-only effect, or another doubt; inactive = no such curve, though single readings can be large; an effect the other way counts as inactive or inconclusive. Unless noted, % is scaled to controls: 0 for no effect and ±100 for the full control effect; potency is read from the fitted curve at half-maximal effect.

SMILES	mTORC1 inh	S16 F2sN tox	p53null 32C kill	p53null 39C tox	PMP22 txn
CCOc1cc(CNc2ccc(O)cc2)cc(Cl)c1OCc1ccccc1	?	8.9µM*	11%	?	?
CCS(=O)(=O)c1ccccc1C(=O)Nc1ccc(-c2nc3ccccc3s2)cc1	11%	14%	-4%	-15%	-14%
Cc1ccc(-n2ncc3c(Nc4ccccc4C)ncnc32)cc1	-5%	-6%	?	?	-3%
O=C(NCCc1nc2ccccc2n1CCOc1ccc(Cl)cc1)C1CCCCC1	1%	.	-10%	13µM*	.
Cc1c(Cl)ccc2sc(N3CCN(C(=O)CCS(=O)(=O)c4ccc(F)cc4)CC3)nc12	-19%	?	3%	30%	12µM*
O=C(COCc1cc(-c2cccs2)on1)N1CCN(c2cccc(Cl)c2)CC1	-8%	-18%	8%	-28%	?
Cc1cc(C(=O)Nc2sc3c(c2C#N)CCCC3)no1	.	.	14µM*	11µM*	.
CC(C)Oc1ccc(C(=O)Nc2nnc(SCC(=O)N3CCOCC3)s2)cc1	.	.	0.56µM*	0.63µM*	.
Cc1ccc(Cl)cc1NC(=O)CCn1c(=O)c2cccn2c2cccnc21	1%	?	-4%	10%	16%
CC(C)Oc1cccc(C2CC(=O)Nc3cc4c(cc32)OCO4)c1 (configuration not stated)	6.6µM*	?	22%	?	4.3µM*
CCOC(=O)c1c(C)[nH]c(C)c1S(=O)(=O)N(C)CC(=O)Nc1ccc(C)cc1C	8%	?	-2%	4%	-22%
COc1cc(NC(=O)CSc2ccc(-c3ccccn3)nn2)cc(OC)c1	13µM*	-27%	-28%	?	?
CN(CCCNC(=O)c1cc2c(Cl)nc3ccccc3c2s1)Cc1ccccc1	13µM*	?	?	25µM*	?
Cc1cccc2c1-c1sc(C(=O)Nc3ccccc3C(N)=O)cc1CO2	-1%	?	16µM*	?	?
COc1cc(OC)cc(C(=O)Nc2ccc3c(c2)OCCO3)c1	5%	?	7.9µM*	6.3µM*	-5%
Cc1ccccc1OCCn1c(CCNC(=O)C2CCCCC2)nc2ccccc21	-1%	0%	0%	-22%	-4%
CCOc1ccc(-n2c(-c3ccc(Br)cc3)cc3c2CC(C)(C)CC3=O)cc1	-9%	17%	1%	41%	?
CCc1nnc(NC(=O)c2nc(S(=O)(=O)Cc3cccc(C)c3)ncc2Cl)s1	12µM*	?	53%	?	9.5µM*
CCOC(=O)C1CCN(C(c2cccc(F)c2)c2c(O)cc(C)n(CCOC)c2=O)CC1 (configuration not stated)	-10%	3%	-9%	8%	5%
Cc1ccc(C)c(N2CCN(C(=O)c3ccc4c(c3)c(C)c(C)n4C)CC2)c1	-7%	-4%	34%	25µM*	-11%
CCOc1ccc(CCNCc2c(C(=O)O)n(Cc3ccc(C)cc3)c3cc(OC)ccc23)cc1	12µM*	0%	46%	47%	?
COc1cc(OC)c(NC(=O)c2nn(C)c3c2COc2ccccc2-3)cc1Cl	-3%	-5%	-9%	6%	-10%
Cc1oc(-c2ccccc2Cl)nc1CSc1nncn2c1cc1occc12	-2%	5%	0%	?	-3%
COCCCNC(=O)c1oc2c(c1C)-c1nn(Cc3cccc(Cl)c3)cc1CC2	7%	?	20%	18µM*	?
CCNC(=O)c1c(NC(=O)c2nc(S(=O)(=O)CC)ncc2Cl)sc2c1CCCC2	?	4.5µM*	19%	25µM*	4.5µM*
SMILES	mTORC1 inh	S16 F2sN tox	p53null 32C kill	p53null 39C tox	PMP22 txn
CCCC(=O)OC1=CN(Cc2ccccc2)S(=O)(=O)c2ccccc21	16µM*	3%	-3%	1%	-11%
COc1ccc(NC(=O)CCCS(=O)(=O)c2nc(-c3ccc(OC)c(OC)c3)cc(C(F)(F)F)n2)cc1OC	12µM*	4.5µM*	26%	?	4.5µM*
Cc1ccc(NC(=O)CSc2ccc(-c3ccccn3)nn2)cc1F	15µM*	-22%	-18%	-10%	-47%
CCOc1ccc(S(=O)(=O)Nc2ccc3oc(C)c(C(=O)OCCOC)c3c2)cc1	-30%	1%	12%	13%	?
COc1ccc(OC)c(NC(=O)c2c(NCc3ccc(C)o3)sc3c2CCCCC3)c1	?	?	27%	9%	?
COc1ccc(-c2csc3ncnc(Nc4ccc(OC)cc4OC)c23)cc1	0%	-21%	2%	20%	?
COc1ccc(-c2nc(SCC(=O)Nc3c(C)cc(C)cc3C)n[nH]2)cc1	?	-1%	-10%	?	-4%
Cc1oc(-c2ccccc2)nc1Cn1c(=O)cc(-c2ccccc2)c2c(C)nn(C)c21	-8%	-4%	10%	21%	2%
CCc1ccccc1Nc1sc(C(=O)c2cccc(OC)c2)c(N)c1S(=O)(=O)c1ccccc1	-6%	6%	7%	-16%	-2%
COc1cccc(CNC(=O)CCc2nnc3n(CC(C)C)c(=O)c4ccccc4n23)c1	-1%	12%	-1%	9%	-8%
Cc1ccc(OCC(=O)NCC2(N3CCN(C)CC3)CCCCC2)cc1C	?	-14%	0%	-19%	?
COc1cc2nc(Nc3cccc(C)c3)nc(N)c2cc1OC	?	-27%	?	?	?
Cc1ccc(OC(=O)c2cc(-c3ccc4c(c3)OCCO4)on2)cc1C	-1%	?	?	25µM*	5%
CCOc1ccc(-c2cn3c(n2)sc2cc(C(=O)NCCCN(CC)CC)ccc23)cc1	-4%	10µM*	-3%	4%	4.5µM*
COc1ccc(C2N=C(N)Nc3nc4ccccc4n32)cc1 (configuration not stated)	-7%	0%	-6%	29%	-29%
CCN(CC)c1ccc(CNS(=O)(=O)c2cc3c(cc2C)NC(=O)CO3)cc1	14%	-5%	-2%	-2%	?
CCc1c(C)c2ccc(O)c(CN3CCN(c4ccc(OC)cc4)CC3)c2oc1=O	0%	.	?	10µM*	.
COc1cc(OC)c(NC(=O)c2c3c(nc4ccccc24)C(=O)N(C2CCCCC2)C3)cc1Cl	-9%	25µM*	-29%	?	?
Cc1ccc(OCc2nc(-c3ccc(C(=O)N4CCN(c5cc(Cl)ccc5C)CC4)cc3)oc2C)cc1	-4%	-3%	?	4%	?
